Common to all, as to test: universal protein binding microarray (PBM); transcription factors of Arabidopsis thaliana; high values mean tight binding
The target in assay [1] is T1, GST-ANAC055(1-171) (Arabidopsis thaliana, UniProt Q9LDY8 1-171).
T1 sequence: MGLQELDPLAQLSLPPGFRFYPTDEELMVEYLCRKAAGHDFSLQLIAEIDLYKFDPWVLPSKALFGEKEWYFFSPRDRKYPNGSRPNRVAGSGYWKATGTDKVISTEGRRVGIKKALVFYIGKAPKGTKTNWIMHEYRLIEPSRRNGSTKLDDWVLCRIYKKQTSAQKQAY
The following applies: protein: recombinant; tags: GST; chain copies: 2; dsDNA, one strand shown. A digest of the protocol: (§1)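 Each value is a normalised enrichment score (E-score) describing binding. The GST-tagged proteins, NAC-domain, full-length or DNA-binding-domain, were induced in cells (zinc-finger proteins with zinc acetate added) and purified on glutathione–Sepharose 4B. They were applied at 200 to 500 nM final, in duplicate, to double-stranded custom all-10-mer Agilent 4 × 180K arrays, and gapped and ungapped 8-mers were scored.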

Assay [2] deals with T2, GST-ATAF1 NAC domain (Arabidopsis thaliana, UniProt Q39013 7-158).
T2 sequence: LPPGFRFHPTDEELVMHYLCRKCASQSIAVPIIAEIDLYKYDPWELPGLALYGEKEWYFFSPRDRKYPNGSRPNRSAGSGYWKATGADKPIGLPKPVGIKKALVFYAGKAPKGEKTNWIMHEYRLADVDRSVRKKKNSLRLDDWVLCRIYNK
The following applies: protein: recombinant; tags: GST; chain copies: 2; dsDNA, one strand shown. In outline:
as §1

Assay [3] concerns the target T3, GST-VND3 NAC domain (Arabidopsis thaliana, UniProt Q9FH59 12-162).
T3 sequence: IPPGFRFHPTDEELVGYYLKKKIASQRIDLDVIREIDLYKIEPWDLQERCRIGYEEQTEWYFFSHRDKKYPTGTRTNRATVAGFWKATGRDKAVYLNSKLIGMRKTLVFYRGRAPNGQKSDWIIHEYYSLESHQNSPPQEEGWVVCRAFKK
The settings on record: protein: recombinant; tags: GST; chain copies: 2; dsDNA, one strand shown. A digest of the protocol: as §1

Assay [4] concerns the target GST-WRKY1(266-371) (Arabidopsis thaliana, UniProt Q9SI37 266-371). The following applies: protein: recombinant; tags: GST; dsDNA, one strand shown. In outline:
as §1

Assay [5] addresses T4, GST-NAP(1-166) (Arabidopsis thaliana, UniProt O49255 1-166).
T4 sequence: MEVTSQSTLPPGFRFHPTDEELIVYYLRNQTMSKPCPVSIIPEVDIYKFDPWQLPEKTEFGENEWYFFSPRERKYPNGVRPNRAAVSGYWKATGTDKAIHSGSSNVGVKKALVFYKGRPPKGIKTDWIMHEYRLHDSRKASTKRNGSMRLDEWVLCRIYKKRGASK
The settings on record: protein: recombinant; tags: GST; chain copies: 2; dsDNA, one strand shown. A digest of the protocol: as §1

Assay [6] concerns the target T5, GST-VND7 NAC domain (Arabidopsis thaliana, UniProt Q9C8W9 9-158).
T5 sequence: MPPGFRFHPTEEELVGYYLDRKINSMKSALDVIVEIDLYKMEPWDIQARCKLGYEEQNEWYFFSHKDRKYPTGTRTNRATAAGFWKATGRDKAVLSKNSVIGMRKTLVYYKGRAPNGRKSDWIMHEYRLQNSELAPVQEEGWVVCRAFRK
The settings on record: protein: recombinant; tags: GST; chain copies: 2; dsDNA, one strand shown. A digest of the protocol:
as §1

The target of assay [7] is T6, GST-ANAC092(1-285) full length (Arabidopsis thaliana, UniProt Q9FKA0 1-285).
T6 sequence: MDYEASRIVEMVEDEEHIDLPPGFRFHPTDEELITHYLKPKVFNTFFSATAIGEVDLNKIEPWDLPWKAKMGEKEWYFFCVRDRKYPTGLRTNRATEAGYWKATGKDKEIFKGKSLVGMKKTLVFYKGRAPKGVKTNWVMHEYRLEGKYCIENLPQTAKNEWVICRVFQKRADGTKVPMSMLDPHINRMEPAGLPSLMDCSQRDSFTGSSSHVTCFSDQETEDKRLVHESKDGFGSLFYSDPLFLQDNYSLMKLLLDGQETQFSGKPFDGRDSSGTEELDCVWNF
The following applies: protein: recombinant; tags: GST; chain copies: 2; dsDNA, one strand shown. In outline: as §1

Assay [8] addresses T7, GST-ANAC092(1-176) (Arabidopsis thaliana, UniProt Q9FKA0 1-176).
T7 sequence: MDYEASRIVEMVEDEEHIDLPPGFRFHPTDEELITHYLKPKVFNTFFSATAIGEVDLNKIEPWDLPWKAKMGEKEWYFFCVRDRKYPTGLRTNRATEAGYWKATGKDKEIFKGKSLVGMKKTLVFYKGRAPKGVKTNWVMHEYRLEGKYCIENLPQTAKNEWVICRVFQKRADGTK
The following applies: protein: recombinant; tags: GST; chain copies: 2; dsDNA, one strand shown. A digest of the protocol: as §1

The target of assay [9] is GST-NTL6(1-168) (Arabidopsis thaliana, UniProt Q9SCK6 1-168). The settings on record: protein: recombinant; tags: GST; chain copies: 2; dsDNA, one strand shown. In outline:
as §1

Assay [10] addresses T8, GST-ANAC019 NAC domain (Arabidopsis thaliana, UniProt Q9C932 14-162).
T8 sequence: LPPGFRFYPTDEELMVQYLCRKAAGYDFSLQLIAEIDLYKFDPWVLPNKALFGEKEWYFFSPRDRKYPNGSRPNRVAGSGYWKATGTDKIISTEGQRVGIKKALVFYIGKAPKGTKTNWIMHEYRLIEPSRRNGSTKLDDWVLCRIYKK
The settings on record: protein: recombinant; tags: GST; chain copies: 2; dsDNA, one strand shown. A digest of the protocol:
as §1

The target of assay [11] is T9, GST-NTL8 NAC domain (Arabidopsis thaliana, UniProt Q9XIN7 14-156).
T9 sequence: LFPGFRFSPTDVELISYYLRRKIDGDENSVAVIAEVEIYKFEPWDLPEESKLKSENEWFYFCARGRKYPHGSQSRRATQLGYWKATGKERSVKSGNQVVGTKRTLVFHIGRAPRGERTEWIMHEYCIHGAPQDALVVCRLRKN
The settings on record: protein: recombinant; tags: GST; chain copies: 2; dsDNA, one strand shown. In outline: as §1

For assay [12], the target named is T10, GST-NST2(1-184) (Arabidopsis thaliana, UniProt Q9M274 1-184).
T10 sequence: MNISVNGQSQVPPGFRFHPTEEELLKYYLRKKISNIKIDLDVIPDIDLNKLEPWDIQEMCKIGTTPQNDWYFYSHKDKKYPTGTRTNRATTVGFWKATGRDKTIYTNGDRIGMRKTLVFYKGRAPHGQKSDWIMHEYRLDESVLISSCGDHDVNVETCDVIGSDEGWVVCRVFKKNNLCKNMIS
The settings on record: protein: recombinant; tags: GST; chain copies: 2; dsDNA, one strand shown. In outline:
as §1

GST-NTL6(1-168), sequence (Q9SCK6 1-168): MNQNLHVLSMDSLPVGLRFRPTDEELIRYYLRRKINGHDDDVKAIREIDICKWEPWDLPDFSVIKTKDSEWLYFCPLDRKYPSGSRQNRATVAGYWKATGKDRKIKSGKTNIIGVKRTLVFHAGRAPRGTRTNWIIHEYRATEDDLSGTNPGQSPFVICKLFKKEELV
GST-WRKY1(266-371), sequence (Q9SI37 266-371): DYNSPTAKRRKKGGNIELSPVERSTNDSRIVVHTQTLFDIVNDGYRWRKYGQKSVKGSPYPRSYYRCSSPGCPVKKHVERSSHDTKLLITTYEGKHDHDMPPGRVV

For AATTTGAC, the binding signal in [1] is 0.0892 E-score; in [2], 0.237 E-score; in [3] it was 0.0556 E-score; in assay [4], 0.451 E-score.
For the sequence AGTCAAAT, the binding signal in assay [2] was 0.213 E-score; in assay [5], 0.113 E-score; in assay [6] it was 0.152 E-score; in assay [4], 0.476 E-score.
Turning to CATTGACG, the binding signal in assay [7] stood at 0.149 E-score; in assay [3] it was 0.08 E-score; in [4] it was 0.411 E-score.
Take TAGGTCAA: the binding signal came out at 0.077 E-score in assay [1], 0.145 E-score in assay [2], 0.0723 E-score in assay [3] and 0.482 E-score in [4].
Take GGTCATAC: the binding signal in assay [5] worked out at 0.108 E-score; in [3], 0.115 E-score; in [4], 0.421 E-score.
On to AGAGGTAA, for which the binding signal was 0.145 E-score in assay [8]; 0.237 E-score in assay [9]; 0.0713 E-score in assay [10]; 0.0996 E-score in assay [1]; 0.106 E-score in assay [2]; 0.0742 E-score in assay [5]. Further, the binding signal in assay [11] came out at 0.427 E-score; in assay [3] it was 0.0836 E-score.
With AAAAAGTC, the binding signal in [10] is 0.0791 E-score; in [1] it was 0.209 E-score; in [2], 0.184 E-score; in assay [12], 0.122 E-score; in assay [11], 0.0525 E-score; in assay [3] it was 0.0942 E-score. For the same sequence, the binding signal in assay [4] was determined as 0.426 E-score.
In the case of AGGGAAAT, the binding signal was 0.137 E-score in [8]; 0.0669 E-score in assay [9]; 0.0765 E-score in assay [10]; 0.112 E-score in assay [2]; 0.106 E-score in [7]; 0.0566 E-score in assay [12]. The values for the binding signal in assay [11] and in assay [3] were 0.406 E-score and 0.0592 E-score, respectively.
Regarding GACCGGAA, the binding signal in [8] was found to be 0.0538 E-score; in assay [10] it was 0.213 E-score; in [1], 0.0745 E-score; in [11], 0.0847 E-score; in [6] it was 0.0568 E-score; in assay [4], 0.404 E-score.
For the sequence GTCAATAA, the binding signal was determined as 0.109 E-score in [9]; 0.134 E-score in assay [1]; 0.135 E-score in assay [2]; 0.122 E-score in [5]; 0.118 E-score in [12]; 0.112 E-score in assay [6]. Also, in assay [4], the binding signal was 0.457 E-score.
As to ATTTTGAC, the binding signal in assay [2] was 0.15 E-score; in assay [7], 0.0617 E-score; in assay [12] it was 0.0826 E-score; in assay [3], 0.101 E-score; in assay [4] it was 0.461 E-score.
On to AAGGTCAG, for which the binding signal was 0.0646 E-score in [2], 0.0579 E-score in assay [11], 0.0582 E-score in [3] and 0.425 E-score in assay [4].
For the sequence CATTTGAC, the binding signal was determined as 0.0579 E-score in assay [1]; 0.0746 E-score in assay [2]; 0.0611 E-score in [12]; 0.105 E-score in assay [3]; 0.462 E-score in [4].
For CCTGGTCA, the binding signal in assay [4] was determined as 0.454 E-score.
Consider AAGTTGAC, for which the binding signal in assay [1] worked out at 0.0649 E-score; in assay [2], 0.0834 E-score; in [6], 0.0703 E-score; in [4], 0.476 E-score.
Regarding TTAGTCAA, the binding signal in assay [10] was 0.12 E-score; in assay [2] it was 0.107 E-score; in [7], 0.0778 E-score; in assay [3], 0.11 E-score; in assay [4] it was 0.481 E-score.
As for CAGTCAAG, the binding signal is 0.051 E-score in [8], 0.063 E-score in assay [7], 0.0503 E-score in assay [11] and 0.444 E-score in assay [4].
With GTTGACCA, the results for the binding signal in assay [8] and in assay [4] were 0.131 E-score and 0.492 E-score, respectively.
Turning to AGTCCACG, the values for the binding signal in assay [8], in assay [10] and in assay [4] were 0.062 E-score, 0.0759 E-score and 0.438 E-score, respectively.
For CCAGTCAA the same measures were 0.0755 E-score, 0.0525 E-score and 0.474 E-score.
Turning to GGCTTGAC, the binding signal stood at 0.0969 E-score in assay [8] and 0.452 E-score in [4].
Consider CGAAGACC, for which the binding signal in assay [4] came to 0.436 E-score.
Regarding GGTCAAAC, the binding signal in assay [8] turned out to be 0.0595 E-score; in assay [2] it was 0.0641 E-score; in assay [7], 0.0869 E-score; in assay [12], 0.0597 E-score; in assay [4], 0.494 E-score.
On to CAAGTCAA, for which the binding signal in [8] came to 0.0929 E-score; in assay [2] it was 0.0933 E-score; in [7], 0.234 E-score; in assay [4] it was 0.486 E-score.
